# Test results reported in PubChem BioAssay AID588342 (National Center for Advancing Translational Sciences (NCATS), 2011).
# Among all 360,000 compounds or so, about 25,000 (6.9%) were called active. About 9% were inconclusive and are not listed. The call rests on the fitted dose curve; in most records, active means well fitted inhibition curve with a large enough effect; inconclusive means small, poorly fitted or top-dose-only effect; inactive means flat fitted curve, though single readings scatter. The list comes from a sample in which actives are over-represented; it also holds similar structures and randomly drawn compounds. A call without a number means that no potency is given here.
# Target: Luciferin 4-monooxygenase (Photinus pyralis) (UniProt P08659)
# Sequence (P08659 whole entry, looked up): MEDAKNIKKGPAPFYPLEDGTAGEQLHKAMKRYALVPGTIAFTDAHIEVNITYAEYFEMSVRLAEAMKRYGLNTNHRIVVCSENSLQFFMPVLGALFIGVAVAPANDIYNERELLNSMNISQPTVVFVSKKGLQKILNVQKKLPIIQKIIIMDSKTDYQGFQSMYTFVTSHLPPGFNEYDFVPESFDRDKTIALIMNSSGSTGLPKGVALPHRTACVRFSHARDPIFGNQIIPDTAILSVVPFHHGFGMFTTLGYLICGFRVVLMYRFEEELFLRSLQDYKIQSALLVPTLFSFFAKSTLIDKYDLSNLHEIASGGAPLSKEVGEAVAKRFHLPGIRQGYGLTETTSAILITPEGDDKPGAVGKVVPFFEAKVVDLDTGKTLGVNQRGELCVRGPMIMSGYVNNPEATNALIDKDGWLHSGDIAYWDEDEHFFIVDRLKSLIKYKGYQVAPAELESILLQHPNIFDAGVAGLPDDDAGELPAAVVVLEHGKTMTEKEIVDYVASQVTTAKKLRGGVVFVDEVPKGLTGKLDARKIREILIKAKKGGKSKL
# Experiment: qHTS profiling assay for firefly luciferase inhibitor/activator using purifed enzyme and Km concentrations of substrates (counterscreen for miR-21 project); further: nearly all actives have a fitted effect of over 55% in size
# Settings: purified FLuc, luminescence inhibition; series mostly up to 57.5 µM
# Procedure, shortened: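 Purified P. pyralis luciferase (10nM final) with 10uM D-luciferin and 10uM ATP (Km levels) in 50mM Tris acetate pH 7.5, 10mM Mg acetate, 0.01% Tween-20, 0.05% BSA; qHTS 6-point titration, ~60 µM downward; luminescence read.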
# Potency means the concentration at half of the fitted maximal effect.
row,Compound,Potency
1,COc1ccccc1CNC(=O)c1ccc(CS(=O)c2ccccc2Cl)o1 (configuration not stated),inactive
2,CCC(C)c1ccc2oc(-c3ccc(NC(=O)c4cc5ccccc5o4)cc3)nc2c1 (configuration not stated),inactive
3,COc1ccc(OCc2cc(C(=O)N3CCCC3)no2)c2ccccc12,9.53 µM (active)
4,COc1ccc(-c2c(C)nn3c(N4CCC(C(=O)NCCC(C)C)CC4)cc(C)nc23)cc1OC,inactive
5,O=C(COC(=O)c1ccc2ncsc2c1)Nc1ccc(Cl)cc1,inactive
6,COc1cc(C(=O)NNC(=O)CN2C(=O)NC3(CCCC3)C2=O)cc(OC)c1OC,inactive
7,NS(=O)(=O)c1ccc(NC(=O)COc2ccc(S(=O)(=O)NC3CCCCC3)cc2)cc1,inactive
8,O=C(CSc1nnc(-c2ccccc2F)o1)Nc1cccc(C(F)(F)F)c1,inactive
9,CCOC(=O)Cc1ccc(NC(=O)Nc2c[nH]c(=O)[nH]c2=O)cc1,inactive
10,CCOc1ccc(NC(=O)c2ncoc2-c2ccco2)cc1,7.57 µM (active)
11,CCC(=O)N1CCc2cc(S(=O)(=O)NC(CC(C)C)C(=O)NCCc3cccc(C)c3)ccc21 (configuration not stated),inactive
12,CCCCCn1c(=O)[nH]c2cc(C(=O)Nc3ccc(F)cc3)ccc2c1=O,inactive
13,Nc1nc(-c2sc3nc4c(cc3c2N)CCCC4)nc(N2CCOCC2)n1,0.675 µM (active)
14,COCCn1c(SCC(=O)Nc2cc(Cl)ccc2OC)nc2c(c1=O)SC(C)C2 (configuration not stated),inactive
15,COc1ccc(C(=O)NNC(=O)c2cnccn2)cc1[N+](=O)[O-],inactive
16,C=CCNC(=O)c1csc(-c2ccccc2)n1,inactive
17,CCNC(=S)NNC(=O)c1ccc2ncccc2c1,inactive
18,CCc1ccc2oc(-c3ccc(NC(=O)c4cc5ccccc5o4)cc3)nc2c1,inactive
19,CCc1ccc(NC(=O)CCNS(=O)(=O)c2cccs2)cc1,inactive
20,Cc1nc2sc(C(=O)c3ccccc3)c(N)c2c2c1CCCC2,10.7 µM (active)
21,COc1ccccc1/C=C1\SC(=O)N(CCC(=O)N(C)C2CCS(=O)(=O)C2)C1=O (configuration not stated),16.9 µM (active)
22,Cc1ccc(NC(=O)C(=O)NCC(c2cccnc2)N2CCOCC2)cc1 (configuration not stated),inactive
23,COc1ccc(-c2nc3sc(CCNS(=O)(=O)c4ccc(F)c(C)c4)c(C)n3n2)cc1,inactive

row,Compound,Potency
1,CN(CC(=O)Nc1ccc(F)c(F)c1F)C(=O)C1CC(=O)N(C2CCCC2)C1 (configuration not stated),inactive
2,O=C(NCc1cccc(CNC(=O)Nc2cccc(O)c2)c1)Nc1cccc(O)c1,inactive
3,CCc1cc2c(cc3c(=O)n(CC(=O)NCc4cccc(Cl)c4)nc(CC)n32)s1,inactive
4,CCOc1ccc(CNC(=O)c2ccc3nc(CC)c(CC)nc3c2)cc1OC,inactive
5,COc1ccc(CCC(=O)NCCc2csc(-c3ccc(Cl)cc3)n2)cc1,inactive
6,CCn1c2ccccc2c2cc(CN3CCN(Cc4cccc(Cl)c4)CC3)ccc21,inactive
7,CN(C)S(=O)(=O)c1cccc(NC(=O)COC(=O)c2cc(=O)[nH]c(=O)[nH]2)c1,inactive
8,Cc1cccc(NC(=O)CSc2nc(-c3ccco3)cc(C(F)(F)F)n2)c1C,inactive
9,COc1ccc(Cn2cc(C(=O)c3ccc(C)cc3)c(=O)c3cc(OC)c(OC)cc32)cc1,inactive
10,Cc1ccc(C)c(OCC(=O)N2CCN(C(=O)c3ccco3)CC2)c1,inactive
11,Cc1[nH]n(C(N)=S)c(=O)c1N=Nc1ccc(Cl)cc1Cl,10.7 µM (active)
12,CSc1ncccc1C(=O)NCc1ccccc1Cl,inactive
13,COc1ccc(C(=O)NC2CCN(C(=O)Nc3ccc(F)cc3)CC2)cc1,inactive
14,CC(=O)N/N=C/c1cc2c(cc1[N+](=O)[O-])OCO2,inactive
15,COc1ccc(OC)c(NC(=O)CSC2=Nc3ccccc3C3=NC(CC(=O)NCCc4ccccc4)C(=O)N23)c1 (configuration not stated),inactive
16,O=C(c1cccc(Br)c1)N1CCN(Cc2cc(=O)n3nc(-c4ccccc4)sc3n2)CC1,inactive
17,Cc1nc(CNS(=O)(=O)c2cccnc2)cs1,inactive
18,O=C(NCc1cccc(Cl)c1)C1=CC=CN2CCS(=O)(=O)N=C12,inactive
19,O=c1c2c(nc3n1CCCCC3)sc1c(O)cccc12,4.26 µM (active)
20,COc1ccc(NC(=O)CN(C)C(=O)c2ccc(COc3ccccc3)o2)cc1,inactive
21,COc1ccccc1C1=CC(=O)C[C@H](c2ccc(F)cc2)C1,inactive
22,Cn1c(-c2ccc(F)cc2)cc2onc(-c3ccccc3Cl)c2c1=O,2.13 µM (active)
23,Cc1oc2ncn(CC(C)C)c(=O)c2c1C(=O)N1CCN(c2ccccc2F)CC1,inactive

row,Compound,Potency
1,O=C(O)CCC(=O)Nc1ccc(OCC2CCCO2)cc1 (configuration not stated),inactive
2,CCN(CC)C(=O)CSC1c2ccccc2C(=O)N1c1ccccc1 (configuration not stated),inactive
3,CC1CCc2sc(C(=O)NCC(c3ccco3)N3CCCCC3)cc2C1 (configuration not stated),inactive
4,CCCOC1CCCN(C(=O)c2cc(COc3cncc(Cl)c3)on2)C1 (configuration not stated),10.7 µM (active)
5,Cc1ccccc1OCCC(=O)OCC(=O)NCCc1ccc(S(N)(=O)=O)cc1,inactive
6,COCCCNC(=O)c1ccc(NC(=O)c2nsc3ccccc23)cc1,16.9 µM (active)
7,Cc1cccc(COc2ccccc2/C=N/Nc2ccc([N+](=O)[O-])cc2)c1,inactive
8,c1ccc(-n2nc3ccccc3n2)cc1,19 µM (active)
9,O=C(OCCN1C(=O)c2ccccc2C1=O)Oc1ccccc1,inactive
10,O=C(C1CCN(CC2CCCCC2)CC1)N1CCCC1,inactive
11,C/C(=N/NC(=O)c1ccn(C)n1)c1ccncc1,inactive
12,Cc1cc(C)cc(OCC(=O)NNC(=O)CCN2C(=O)c3ccccc3C2=O)c1,inactive
13,COc1ccc(N2CCN(C(=O)CSc3nnc4ncccn34)CC2)cc1,inactive
14,COc1cccc(CNC(=O)c2ccc3c(c2)N(Cc2ccc(C(F)(F)F)cc2)C(=O)c2ccccc2S3)c1OC,inactive
15,CC(=O)OC1=C(C(C)=O)N(Cc2ccccc2)S(=O)(=O)c2ccccc21,inactive
16,O=C1C=C(c2cc(C(F)(F)F)cc(C(F)(F)F)c2)C[C@@H](c2ccc3c(c2)OCO3)C1,inactive
17,Cc1cc(C)c(NC(=O)Cn2c(SCC(=O)NCc3ccccc3)nc3ccccc32)c(C)c1,inactive
18,CCN1C(=S)N[C@@H](c2cccc(C(F)(F)F)c2)C(C(=O)OC)=C1C,inactive
19,COc1ccc(CNC(=O)COC(=O)c2ccc(C)c(S(=O)(=O)N3CCOCC3)c2)cc1OC,inactive
20,CN(Cc1ccccc1)C(=O)c1ccc(COc2ccccc2)cc1,inactive
21,COc1ccc(OC)c(-n2nnc(-c3nc(-c4cc(OC)c(OC)c(OC)c4)no3)c2C)c1,inactive
